Records with an inconclusive call do not appear. Active and inactive are the calls of the source. Unless noted, calls come from the whole dose curve; as a rule, active = well fitted curve in the direction sought with a large enough effect in the repeat runs; inconclusive = weak or mixed curves; inactive = no such curve, though single readings can be large; an effect the other way counts as inactive or inconclusive.
Key:
[1] = biological target: Thyrotropin receptor (Homo sapiens) (UniProt P16473); assay: qHTS assay to identify small molecule antagonists of the thyroid stimulating hormone receptor (TSHR) signaling pathway (AID 1259385; calls by dose curve; note: nearly all actives have a fitted effect of over 20% in size; note: potency is the fitted concentration of half-maximal effect)
Summary of the method: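 TSHR-HEK293 cells (800/well) plated 18 h, then compounds with Ro20-1724 and TSH at 1.5 ng/mL final, 30 min at room temperature. cAMP quantified by HTRF (cAMP-d2/anti-cAMP-cryptate, 1 h); 15 concentrations in triplicate.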

[2] = qHTS assay to identify small molecule agonists of the estrogen receptor alpha (ER-alpha) signaling pathway in the presence of an antagonist - cell viability counter screen (AID 1259386);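 note: series mostly up to about 92 µM; cells exposed to compounds for 22 h at 37 °C before the viability read; nearly all actives have a fitted effect of over 30% in size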
Summary of the method: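 Using estrogen-depleted VM7Luc4E2 cells, the 15-concentration compound series was applied together with 10.0nM ICI-182,780 and incubated 22hr at 37C/5% CO2. Cell viability was then scored by CellTiter-Fluor.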

[3] = qHTS assay to identify small molecule antagonists of the progesterone receptor (PR) signaling pathway - cell viability counter screen (AID 1346798); note: nearly all actives have a fitted effect of over 50% in size; note: potency is the fitted concentration of half-maximal effect; for activity change, negative = cytotoxicity: series mostly up to about 92 µM
Summary of the method: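 Following a 4 hr attachment, PR-UAS-bla HEK293T cells in charcoal-stripped FBS medium were exposed to compounds with R5020 for 16 hr; CellTiter-Glo was added and luminescence read after 30 min at room temperature.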

[4] = qHTS assay to identify small molecule antagonists of the TGF-beta/Smad signaling pathway - cell viability counter screen (AID 1346824); note: nearly all actives have a fitted effect of over 50% in size
Summary of the method: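 SBE-bla HEK 293T cells, incubated overnight, then compound plus 0.25 ng/mL TGF-beta1 (stock added) for 5 hr at 37 C. Viability was read in the same wells by CellTiter-Glo luminescence after 30 min at room temperature.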

[5] = qHTS assay to identify small molecule agonists of the TGF-beta/Smad signaling pathway - cell viability counter screen (AID 1346829); note: top concentration of the series differs between compounds; nearly all actives have a fitted effect of over 45% in size
Summary of the method: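 Luminescence from CellTiter-Glo, read after a 30 min room-temperature incubation, gives cell viability of SBE-bla HEK 293T cells treated 5 hr with compounds at 37 C.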

[6] = biological target: Thyrotropin-releasing hormone receptor (Homo sapiens) (UniProt P34981); assay: qHTS assay to identify small molecule antagonists of the thyrotropin-releasing hormone receptor (TRHR) signaling pathway (AID 1346877; active = well fitted inhibition curve with a large enough effect in the repeat runs, not every such curve was filed as active; note: series mostly up to about 51 µM)
Summary of the method: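 Calcium signal in dye-loaded TRHR/HEK293 cells; compounds added 5 min before TRH (1 nM final); fluorescence monitored 3 min at 1 s steps.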

[7] = biological target: Thyrotropin-releasing hormone receptor (Homo sapiens) (UniProt P34981); assay: qHTS assay to identify small molecule agonists of the thyrotropin-releasing hormone receptor (TRHR) signaling pathway (AID 1346891; calls by dose curve; note: series mostly up to about 58 µM)
Summary of the method: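 Screening of agonists relied on calcium signalling in HEK293 cells expressing human TRHR: dye loading 2 h at 37 °C preceded compound addition and a 3-min fluorescence time course.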

[8] = Human pregnane X receptor (PXR) small molecule agonists, qHTS cell viability counter screen (AID 1346977); note: nearly all actives have a fitted effect of over 50% in size
Summary of the method: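 Tox21 qHTS format; PXR-Luc HepG2, 2,000/well, charcoal-stripped FBS 5%. Cpd exposure 24hr. Read: CellTiter-Fluor fluorescence, multiplexed with luciferase.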

[9] = Caspase-3/7 induction in HepG2 cells by small molecules, qHTS assay (AID 1346978); note: nearly all actives have a fitted effect of over 15% in size; note: potency is the fitted concentration of half-maximal effect
Summary of the method: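 Wild-type HepG2 cells, 2,000/well, settled 5 hr at 37 C and 5% CO2, then compound-treated for 17 hr; caspase-3/7 activity read by luminescent Caspase-Glo 3/7 after 30 min at room temperature.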

[10] = Caspase-3/7 induction in CHO-K1 cells by small molecules, qHTS cell viability counter screen (AID 1346979); note: nearly all actives have a fitted effect of over 35% in size
Summary of the method: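 CellTiter-Fluor viability check, qHTS format: wild-type CHO-K1, 16hr compound treatment, 1hr reagent incubation, fluorescence read.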

[11] = Caspase-3/7 induction in CHO-K1 cells by small molecules, qHTS assay (AID 1346980); note: nearly all actives have a fitted effect of over 15% in size
Summary of the method: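 Wild-type CHO-K1 cells exposed to compounds for 17hr at 37 C, 5% CO2. Caspase-3/7 activity then measured by Caspase-Glo 3/7 luminescence after 30min at room temperature.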

[12] = Caspase-3/7 induction in HepG2 cells by small molecules, qHTS cell viability counter screen (AID 1346981); note: series mostly up to about 92 µM; nearly all actives have a fitted effect of over 30% in size
Summary of the method: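 After a 5-hr attachment period at 37 C and 5% CO2, wild-type HepG2 cells received compounds in DMSO. Sixteen hours later CellTiter-Fluor was dispensed and the fluorescent signal quantified after a further hour.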

[13] = biological target: Nuclear receptor subfamily 1 group I member 2 (Homo sapiens) (UniProt O75469); assay: Human pregnane X receptor (PXR) small molecule agonists, qHTS assay (AID 1346982); note: nearly all actives have a fitted effect of over 35% in size; note: potency is the fitted concentration of half-maximal effect
Summary of the method: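 Tox21 qHTS; PXR-Luc HepG2; compounds pinned from DMSO; 24 hr, 37 C; ONE-Glo luciferase detection, 30 min room temperature.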

[14] = qHTS assay to identify small molecule agonists of the progesterone receptor (PR) signaling pathway - cell viability counter screen (AID 1346799; calls by dose curve; note: nearly all actives have a fitted effect of over 45% in size)
Summary of the method: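 Here, 3,000 PR-UAS-bla HEK293T cells per well were treated with compounds for 16 hr after a 6 hr preincubation at 37C and 5% CO2; cell viability is the CellTiter-Glo luminescence signal.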

[15] = biological target: Nuclear receptor subfamily 1 group I member 2 (Rattus norvegicus) (UniProt Q9R1A7); assay: Rat pregnane X receptor (rPXR) activation by small molecules, qHTS assay (AID 1346983); details: rPXR luciferase reporter cells, One-Glo luminescence, 24 h; max activation: stronger effect = higher value; note: nearly all actives have a fitted effect of over 20% in size
Summary of the method: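 Cell-based rPXR activation assay: rPXR cells, 2,000 per well, rested 5hr at 37 C, then exposed to compounds in DMSO for 24 hr at 37 C. Luciferase activity read by One-Glo luminescence after 30 min at room temperature.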

[16] = biological target: Nuclear receptor subfamily 1 group I member 2 (Homo sapiens) (UniProt O75469); assay: CYP3A4 induction through human pregnane X receptor (PXR) by small molecules, qHTS assay (AID 1346984); note: nearly all actives have a fitted effect of over 40% in size; note: potency is the fitted concentration of half-maximal effect
Summary of the method: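 Cells (DPX-2; HepG2 with PXR element plus CYP3A4-promoter luciferase) settled 5hr, then were treated 24hr at 37C. A 3hr, 3uM-final Luciferin-IPA step preceded luminescence measurement with One-Glo.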

[17] = biological target: Nuclear receptor subfamily 1 group I member 2 (Homo sapiens) (UniProt O75469); assay: Human pregnane X receptor (PXR) activation by small molecules, qHTS assay (AID 1346985); note: nearly all actives have a fitted effect of over 40% in size; note: potency is the fitted concentration of half-maximal effect
Summary of the method: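 DPX-2 cells (HepG2 co-transfected with a PXR response element and a CYP3A4-promoter luciferase construct) were seeded at 2,000 per well, rested 5 hr at 37C, then exposed to DMSO-dissolved compounds for 24 hr. Activation was read as luciferase luminescence.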

[18] = biological target: Progesterone receptor (Homo sapiens) (UniProt P06401); assay: qHTS assay to identify small molecule agonists of the progesterone receptor (PR) signaling pathway (AID 1346784; calls by dose curve; note: nearly all actives have a fitted effect of over 30% in size)
Summary of the method: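 Compounds were tested for PR agonism in HEK 293T cells bearing a beta-lactamase gene under UAS control. Treatment lasted 16 hr at 37C; signal came from fluorescence of a FRET substrate.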

[19] = biological target: Progesterone receptor (Homo sapiens) (UniProt P06401); assay: qHTS assay to identify small molecule antagonists of the progesterone receptor (PR) signaling pathway (AID 1346795; active = well fitted inhibition curve with a large enough effect in the signal ratio in the repeat runs, not every such curve was filed as active; the % refers to the signal ratio; note: potency is the fitted concentration of half-maximal effect)
Summary of the method: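 In HEK293T cells bearing the PR-UAS-bla reporter, compound effects on promegestone-driven (1 nM) beta-lactamase expression are assessed after 16 hr using a fluorescent FRET substrate incubated 2 hr at room temperature.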

[20] = qHTS assay to identify small molecule agonists of the TGF-beta/Smad signaling pathway (AID 1346859; active = well fitted activation curve with a large enough effect in the signal ratio in the repeat runs, not every such curve was filed as active; the % refers to the signal ratio; note: series mostly up to about 77 µM)
Summary of the method: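 Each well held 4,000 SBE-bla HEK 293T cells incubated overnight before compound addition; 5 hr later the cleavable FRET substrate went on for 2 hr at room temperature, and fluorescence was read at two emissions.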
% is set by controls: 0 for no effect and ±100 for the full control effect.

Chain of Thyrotropin-releasing hormone receptor (Homo sapiens) (P34981 whole entry, looked up): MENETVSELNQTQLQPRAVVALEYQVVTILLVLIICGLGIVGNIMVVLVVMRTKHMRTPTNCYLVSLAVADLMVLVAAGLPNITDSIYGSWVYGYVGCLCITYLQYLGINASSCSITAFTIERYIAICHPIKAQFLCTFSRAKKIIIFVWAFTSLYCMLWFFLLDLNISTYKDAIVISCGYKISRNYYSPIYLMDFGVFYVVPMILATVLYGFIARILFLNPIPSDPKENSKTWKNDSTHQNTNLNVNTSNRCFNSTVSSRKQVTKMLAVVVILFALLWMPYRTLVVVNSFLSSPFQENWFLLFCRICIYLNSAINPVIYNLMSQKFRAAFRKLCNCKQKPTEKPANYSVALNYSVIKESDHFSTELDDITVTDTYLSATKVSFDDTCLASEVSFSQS
Chain of Nuclear receptor subfamily 1 group I member 2 (Homo sapiens) (O75469 whole entry, looked up): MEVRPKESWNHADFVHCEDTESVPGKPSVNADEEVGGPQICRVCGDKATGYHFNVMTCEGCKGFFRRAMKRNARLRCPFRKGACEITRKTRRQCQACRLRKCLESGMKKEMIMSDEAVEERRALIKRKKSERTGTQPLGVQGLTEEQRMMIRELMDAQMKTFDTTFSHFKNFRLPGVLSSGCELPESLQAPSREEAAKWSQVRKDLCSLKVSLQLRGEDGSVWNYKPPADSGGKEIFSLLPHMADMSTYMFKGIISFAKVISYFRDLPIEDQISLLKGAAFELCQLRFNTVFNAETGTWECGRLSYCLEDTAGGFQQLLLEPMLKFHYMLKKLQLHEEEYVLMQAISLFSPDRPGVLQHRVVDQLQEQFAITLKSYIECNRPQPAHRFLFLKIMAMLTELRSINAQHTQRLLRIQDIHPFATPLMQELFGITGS
Chain of Thyrotropin receptor (Homo sapiens) (P16473 whole entry, looked up): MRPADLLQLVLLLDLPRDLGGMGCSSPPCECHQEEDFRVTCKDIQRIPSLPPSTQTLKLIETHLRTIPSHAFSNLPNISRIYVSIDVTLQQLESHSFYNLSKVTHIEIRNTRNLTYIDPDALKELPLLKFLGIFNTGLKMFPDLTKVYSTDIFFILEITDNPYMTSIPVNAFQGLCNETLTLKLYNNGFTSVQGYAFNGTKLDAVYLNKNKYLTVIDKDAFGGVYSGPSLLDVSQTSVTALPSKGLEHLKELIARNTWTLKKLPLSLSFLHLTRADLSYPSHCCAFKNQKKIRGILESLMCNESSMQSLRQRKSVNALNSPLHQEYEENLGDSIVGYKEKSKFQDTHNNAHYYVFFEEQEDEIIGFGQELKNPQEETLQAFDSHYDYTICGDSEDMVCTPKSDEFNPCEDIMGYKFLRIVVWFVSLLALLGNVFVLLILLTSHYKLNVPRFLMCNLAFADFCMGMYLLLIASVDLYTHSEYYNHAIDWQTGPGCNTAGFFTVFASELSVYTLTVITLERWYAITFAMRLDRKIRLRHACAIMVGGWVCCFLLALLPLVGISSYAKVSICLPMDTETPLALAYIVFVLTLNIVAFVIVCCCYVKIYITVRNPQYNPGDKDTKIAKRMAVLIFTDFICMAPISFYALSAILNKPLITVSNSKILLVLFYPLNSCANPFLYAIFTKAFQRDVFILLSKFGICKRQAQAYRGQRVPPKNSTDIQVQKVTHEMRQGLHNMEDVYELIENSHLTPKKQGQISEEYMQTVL
Chain of Nuclear receptor subfamily 1 group I member 2 (Rattus norvegicus) (Q9R1A7 whole entry, looked up): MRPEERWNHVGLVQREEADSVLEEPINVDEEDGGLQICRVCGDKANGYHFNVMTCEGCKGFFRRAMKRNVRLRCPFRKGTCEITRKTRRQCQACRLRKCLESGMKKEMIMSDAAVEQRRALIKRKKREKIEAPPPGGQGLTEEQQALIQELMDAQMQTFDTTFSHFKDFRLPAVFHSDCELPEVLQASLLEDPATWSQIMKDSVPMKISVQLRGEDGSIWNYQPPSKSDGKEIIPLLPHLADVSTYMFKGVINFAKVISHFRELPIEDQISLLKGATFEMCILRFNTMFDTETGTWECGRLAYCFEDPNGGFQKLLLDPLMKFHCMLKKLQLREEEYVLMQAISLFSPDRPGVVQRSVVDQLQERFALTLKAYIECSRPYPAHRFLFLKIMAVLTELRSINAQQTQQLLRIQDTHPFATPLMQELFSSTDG
Chain of Progesterone receptor (Homo sapiens) (P06401 whole entry, looked up): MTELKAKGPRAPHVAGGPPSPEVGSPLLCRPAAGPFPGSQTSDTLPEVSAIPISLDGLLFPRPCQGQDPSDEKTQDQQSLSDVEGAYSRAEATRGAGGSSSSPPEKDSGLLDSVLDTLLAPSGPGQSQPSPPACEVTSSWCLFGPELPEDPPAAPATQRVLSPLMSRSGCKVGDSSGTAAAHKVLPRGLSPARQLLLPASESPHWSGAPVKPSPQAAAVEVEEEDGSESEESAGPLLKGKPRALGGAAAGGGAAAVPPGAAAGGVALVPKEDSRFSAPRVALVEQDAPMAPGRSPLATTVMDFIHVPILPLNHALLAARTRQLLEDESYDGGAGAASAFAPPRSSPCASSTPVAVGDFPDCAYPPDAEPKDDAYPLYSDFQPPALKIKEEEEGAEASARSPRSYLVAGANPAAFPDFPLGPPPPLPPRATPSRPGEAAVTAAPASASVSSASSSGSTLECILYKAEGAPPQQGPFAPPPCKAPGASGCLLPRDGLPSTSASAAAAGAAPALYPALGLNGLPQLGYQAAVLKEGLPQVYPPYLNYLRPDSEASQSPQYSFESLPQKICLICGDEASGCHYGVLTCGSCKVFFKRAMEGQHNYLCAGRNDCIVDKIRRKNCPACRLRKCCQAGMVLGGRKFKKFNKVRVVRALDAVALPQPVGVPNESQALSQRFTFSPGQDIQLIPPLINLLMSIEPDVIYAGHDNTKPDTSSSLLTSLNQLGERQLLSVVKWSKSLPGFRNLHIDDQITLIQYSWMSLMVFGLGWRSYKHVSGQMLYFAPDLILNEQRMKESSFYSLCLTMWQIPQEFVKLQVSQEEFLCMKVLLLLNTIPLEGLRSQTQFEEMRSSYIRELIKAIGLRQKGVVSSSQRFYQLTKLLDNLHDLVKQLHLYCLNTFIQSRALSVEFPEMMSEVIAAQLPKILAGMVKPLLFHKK

CN1[C@@H]2CC[C@H]1CC(OC(=O)c1c[nH]c3ccccc13)C2 (stereo not given in full)
inactive: Potency [1] | Potency [2] | Potency [3] | outcome [4] | outcome [5] | outcome [6] | Potency [7] | Potency [8] | Potency [9] | Potency [10] | outcome [11] | Potency [12] | Potency [13]

CCOC(=O)c1ccccc1O
inactive: Potency [1] | Potency [2] | Potency [14] | outcome [5] | outcome [6] | Potency [7] | Potency [9] | Potency [10] | outcome [11] | Potency [13] | max activation [15] -7.66% | Potency [16] | Potency [17]

Oc1ccccc1C=NCc1ccccc1
active: Potency [16] 14.1 µM
inactive: Potency [1] | Potency [18] | Potency [19] | Potency [3] | Potency [14] | outcome [4] | outcome [5] | outcome [20] | outcome [6] | Potency [7] | Potency [8] | Potency [9] | Potency [10] | outcome [11] | Potency [12] | Potency [13] | max activation [15] -0.218%

O=C(O)c1ccccc1Nc1cc(Cl)ccc1C(=O)O
inactive: activity change, negative = inhibition [1] 2.68% [at 19 µM] | activity change, negative = cytotoxicity [2] -2.8% [at 19 µM] | viability change, negative = cytotoxic [4] 0.61% [at 15.8 µM] | activity change, negative = cytotoxicity [5] 9.07% [at 15.8 µM] | activation [20] -1.11% [at 15.8 µM] | activation [7] -0.215% [at 11.8 µM] | activity change, negative = cytotoxicity [8] 7.26% [at 19 µM] | caspase activation [9] 0.287% [at 19 µM] | activity change, negative = cytotoxicity [10] 5.08% [at 19 µM] | caspase-3/7 activation [11] 1.36% [at 19 µM] | activity change, negative = cytotoxicity [12] 3.27% [at 19 µM] | activation [13] 5.75% [at 19 µM]
active: Potency [3] 13 µM

CC(C)c1ccccc1
inactive: Potency [1] | Potency [2] | outcome [4] | outcome [5] | outcome [20] | outcome [6] | Potency [7] | Potency [9] | Potency [10] | outcome [11] | Potency [12] | Potency [13]

CN(CCCN1c2ccccc2CCc2ccccc21)CC(=O)c1ccc(Cl)cc1
inactive: Potency [1] | Potency [2] | Potency [3] | Potency [14] | outcome [4] | outcome [5] | outcome [20] | Potency [7] | Potency [9] | outcome [11] | Potency [12]
active: Potency [13] 18.8 µM | Potency [16] 25.1 µM | Potency [17] 22.4 µM

CN(C)CCOc1ccccc1Cc1ccccc1
active: Potency [1] 29.8 µM
inactive: Potency [2] | outcome [4] | outcome [5] | outcome [20] | Potency [7] | Potency [8] | Potency [9] | Potency [10] | outcome [11] | Potency [13]

CCCCC(CC)COC(=O)COc1cc(Cl)c(Cl)cc1Cl (stereo not given)
inactive: Potency [2] | Potency [18] | Potency [19] | Potency [3] | Potency [14] | outcome [4] | outcome [5] | outcome [20] | outcome [6] | Potency [7] | Potency [8] | Potency [10] | outcome [11] | Potency [12] | Potency [13]

CN1CCN(c2c(F)cc3c(=O)c(C(=O)O)cn(CCF)c3c2F)CC1
inactive: Potency [1] | Potency [2] | Potency [3] | Potency [14] | outcome [4] | outcome [5] | outcome [20] | Potency [7] | Potency [9] | Potency [10] | outcome [11] | Potency [12] | Potency [13] | max activation [15] -0.524% | Potency [16] | Potency [17]

Cc1cccc(C)c1NC(=O)CN1CCCCCC1
active: Potency [13] 11.9 µM | Potency [16] 14.1 µM
inactive: Potency [1] | Potency [2] | Potency [3] | Potency [14] | outcome [4] | outcome [5] | outcome [20] | Potency [8] | Potency [9] | Potency [10] | outcome [11] | Potency [12] | max activation [15] -0.265% | Potency [17]

CCN1CC(CCN2CCOCC2)C(c2ccccc2)(c2ccccc2)C1=O (stereo not given)
inactive: Potency [1] | Potency [19] | Potency [3] | Potency [14] | outcome [4] | outcome [5] | outcome [20] | outcome [6] | Potency [7] | Potency [8] | Potency [9] | outcome [11] | Potency [12] | Potency [13] | max activation [15] 9.94% | Potency [16]

CC1CN(c2ccccc2)NC1=O (stereo not given)
active: Potency [13] 54.5 µM
inactive: Potency [1] | Potency [2] | Potency [14] | outcome [4] | outcome [5] | outcome [6] | Potency [7] | Potency [9] | Potency [10] | outcome [11] | Potency [12]

CCOC(=O)COc1ccc2c(c1)CC(NCC(O)c1cccc(Cl)c1)CC2 (stereo not given)
active: Potency [9] 48.9 µM
inactive: Potency [1] | Potency [18] | Potency [19] | Potency [3] | Potency [14] | outcome [4] | outcome [20] | outcome [6] | outcome [11] | Potency [13]

COc1nc(C)nc(NC(=O)NS(=O)(=O)c2ccccc2OCCCl)n1
inactive: Potency [2] | Potency [18] | Potency [19] | Potency [3] | Potency [14] | outcome [4] | outcome [5] | outcome [20] | Potency [7] | Potency [9] | Potency [10] | outcome [11] | Potency [13]

OCc1c2ccccc2cc2ccccc12
active: Potency [19] 54.6 µM | Potency [13] 48.7 µM
inactive: Potency [2] | Potency [18] | Potency [3] | Potency [14] | outcome [4] | outcome [5] | outcome [20] | Potency [7] | Potency [8] | Potency [9] | Potency [10] | outcome [11]

CO[C@@]1(NC(=O)CSCC#N)C(=O)N2C(C(=O)O)=C(CSc3nnnn3C)CS[C@@H]21
inactive: Potency [2] | Potency [18] | Potency [19] | Potency [3] | Potency [14] | outcome [4] | outcome [5] | outcome [20] | outcome [6] | Potency [7] | Potency [9] | Potency [10] | outcome [11] | Potency [12] | Potency [13] | max activation [15] -3.26% | Potency [16] | Potency [17]
